# In PubChem BioAssay (NCI):
# Compounds without any hit were thinned out: in the full panel of roughly 79,000, 15% have a hit. Unmarked numbers belong to inactive results. Active and inactive are the calls of the source. Rule as the data show it: active = growth inhibition above about 70%; inactive = the rest.
# Experiments:
# [1] = NCI Yeast Anticancer Drug Screen. Data for the rad52 strain (AID 147);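 also: 0% = growth of vehicle-treated control cultures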; settings: S. cerevisiae rad52 mutant growth inhibition, hits give high values
# Procedure, shortened: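 Screen used a yeast mutant impaired in DNA repair. After compound exposure, growth was measured. Values reflect inhibition compared with vehicle-treated cells.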
# [2] = NCI Yeast Anticancer Drug Screen. Data for the wt1 strain (AID 149);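 also: 0% = growth of vehicle-treated wt1 cultures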; settings: S. cerevisiae wt1 strain (SPY 50644) growth inhibition, hits give high values
# Procedure, shortened: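 Readout: yeast growth inhibition, normalised to vehicle controls, in the wt1 strain exposed to test compounds.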
# [3] = NCI Yeast Anticancer Drug Screen. Data for the rad50EPP+ strain (AID 151);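 also: 0% = growth of vehicle-treated control cultures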; settings: S. cerevisiae rad50 mutant strain, hits give high values
# Procedure, shortened: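 Exposing the rad50EPP+ strain to each compound, growth was compared with vehicle-only cultures to give inhibition.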
# [4] = NCI Yeast Anticancer Drug Screen. Data for the mgt1 strain (AID 153); settings: S. cerevisiae mgt1 mutant growth inhibition, hits give high values
# Procedure, shortened: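 Genetically defined yeast (mgt1) treated with compound; inhibition of growth expressed against vehicle-treated controls.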
# [5] = NCI Yeast Anticancer Drug Screen. Data for the rad50 strain (AID 155);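 also: 0% = growth of vehicle-only cultures of the same strain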; settings: S. cerevisiae rad50 strain growth inhibition, hits give high values
# Procedure, shortened: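 Compounds were tested on a yeast strain with an engineered DNA damage repair alteration; the reported value is growth inhibition normalised to vehicle treatment.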
# [6] = NCI Yeast Anticancer Drug Screen. Data for the mec2-1 strain (AID 157); settings: S. cerevisiae mec2-1 strain, hits give high values
# Procedure, shortened: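 Readout is yeast growth inhibition, normalised to vehicle-treated controls, in the mec2-1 strain exposed to compound.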
# [7] = NCI Yeast Anticancer Drug Screen. Data for the rad14 strain (AID 159);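 also: 0% = growth of vehicle-treated control cultures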; settings: S. cerevisiae rad14 strain growth inhibition, hits give high values
# Procedure, shortened: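 Compound-treated yeast with a defined DNA-repair lesion; growth inhibition normalised to vehicle-treated cultures.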
# [8] = NCI Yeast Anticancer Drug Screen. Data for the sgs1 mgt1 strain (AID 161);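 also: 0% = growth of cultures given vehicle only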; settings: S. cerevisiae sgs1 mgt1 strain, hits give high values
# Procedure, shortened: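 Growth of a repair-deficient yeast mutant was monitored after compound treatment and expressed as inhibition relative to vehicle-treated cultures.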
# [9] = NCI Yeast Anticancer Drug Screen. Data for the CLN2oe strain (AID 163);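 also: 0% = growth of vehicle-only control cultures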; settings: S. cerevisiae CLN2oe strain, hits give high values
# Procedure, shortened: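 Values reflect how much compound exposure reduced yeast growth, referenced to vehicle-exposed cells. Assay organism is a strain with a defined genetic change affecting cell-cycle control.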
# [10] = NCI Yeast Anticancer Drug Screen. Data for the cln2 rad14 strain (AID 165);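 also: 0% = growth equal to vehicle treated cultures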; settings: S. cerevisiae cln2 rad14 strain, hits give high values
# Procedure, shortened: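 Relative to vehicle controls, growth inhibition of compound-treated cln2 rad14 yeast was recorded.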
# [11] = NCI Yeast Anticancer Drug Screen. Data for the bub3 strain (AID 167); settings: S. cerevisiae bub3 mutant strain, hits give high values
# Procedure, shortened: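 Growth of a checkpoint-deficient yeast mutant is measured after compound exposure. Values represent inhibition relative to vehicle.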
# [12] = NCI Yeast Anticancer Drug Screen. Data for the wt2 strain (AID 169);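 also: 0% = growth of vehicle-treated yeast cultures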; settings: S. cerevisiae wt2 strain growth inhibition, hits give high values
# Procedure, shortened: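 Values express reduction in yeast growth under compound treatment, referenced to vehicle-treated cells.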
# [13] = NCI Yeast Anticancer Drug Screen. Data for the mlh1 strain (AID 171);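 also: 0% = growth of vehicle-treated control cultures of the same strain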; settings: S. cerevisiae mlh1 strain growth inhibition, hits give high values
# Procedure, shortened: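 Steps: expose the defined-mutant yeast strain to compound; expose a parallel culture to vehicle; measure growth; express compound effect as inhibition relative to the vehicle culture.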
# [14] = NCI Yeast Anticancer Drug Screen. Data for the sgs1 strain (AID 173);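 also: 0% = growth of vehicle-only control cultures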; settings: S. cerevisiae sgs1 mutant, hits give high values
# Procedure, shortened: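 Treat defined-mutant yeast with compound; measure growth; calculate inhibition relative to vehicle-treated cells.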
# [15] = NCI Yeast Anticancer Drug Screen. Data for the mlh1 rad18 strain (AID 175); settings: S. cerevisiae mlh1 rad18 strain growth inhibition, hits give high values
# Procedure, shortened: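 Test agents were incubated with a yeast strain of defined genotype (DNA damage repair defect). Inhibition of growth was derived by comparison with vehicle-exposed cultures.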
# [16] = NCI Yeast Anticancer Drug Screen. Data for the rad18 strain (AID 177); settings: S. cerevisiae rad18 mutant growth inhibition, hits give high values
# Procedure, shortened: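 A genetically defined yeast mutant impaired in DNA damage repair was treated with test compounds, then its growth was measured against cultures receiving vehicle alone.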
# [17] = at 5.0 µM (retest, dose inferred, filed as 0.5)
# [18] = at 50.0 µM (retest, dose inferred, filed as 5.0)
smiles,measurement,setting,value
CC(=O)O[C@H]1CC[C@@]2(C)C(=CC[C@@H]3C2CC[C@]2(C)C(=O)NC(=O)CC32)C1 (stereo partly specified),growth inhibition,[1]; at 1.2 µM,-33%
same,growth inhibition,[1]; at 3.7 µM,-35%
same,growth inhibition,[1]; at 11.0 µM,-42%
same,growth inhibition,[1]; at 33.0 µM,-29%
same,growth inhibition,[1]; at 100.0 µM,-41%
same,growth inhibition,[2]; at 1.2 µM,-17%
same,growth inhibition,[2]; at 3.7 µM,-7%
same,growth inhibition,[2]; at 11.0 µM,-21%
same,growth inhibition,[2]; at 33.0 µM,-17%
same,growth inhibition,[2]; at 100.0 µM,-21%
same,growth inhibition,[3]; at 1.2 µM,-8%
same,growth inhibition,[3]; at 3.7 µM,0%
same,growth inhibition,[3]; at 11.0 µM,25%
same,growth inhibition,[3]; at 33.0 µM,54%
same,growth inhibition,[3]; at 100.0 µM,27%
same,growth inhibition,[4]; at 1.2 µM,-28%
same,growth inhibition,[4]; at 3.7 µM,-19%
same,growth inhibition,[4]; at 11.0 µM,56%
same,growth inhibition,[4]; at 33.0 µM,76% (active)
same,growth inhibition,[4]; at 100.0 µM,70% (active)
same,growth inhibition,[5]; at 1.2 µM,-31%
same,growth inhibition,[5]; at 3.7 µM,-29%
same,growth inhibition,[5]; [17],-21%
same,growth inhibition,[5]; at 11.0 µM,-20%
same,growth inhibition,[5]; at 33.0 µM,-25%
same,growth inhibition,[5]; [18],-29%
same,growth inhibition,[5]; at 50.0 µM,12.4%
same,growth inhibition,[5]; at 100.0 µM,-28%
same,growth inhibition,[6]; at 1.2 µM,-21%
same,growth inhibition,[6]; at 3.7 µM,-15%
same,growth inhibition,[6]; [17],-44%
same,growth inhibition,[6]; at 11.0 µM,-13%
same,growth inhibition,[6]; at 33.0 µM,-43%
same,growth inhibition,[6]; [18],-6%
same,growth inhibition,[6]; at 50.0 µM,-12.2%
same,growth inhibition,[6]; at 100.0 µM,-23%
same,growth inhibition,[7]; at 1.2 µM,-29%
same,growth inhibition,[7]; at 3.7 µM,-27%
same,growth inhibition,[7]; at 11.0 µM,-26%
same,growth inhibition,[7]; at 33.0 µM,-11%
same,growth inhibition,[7]; at 100.0 µM,-41%
same,growth inhibition,[8]; [17],21%
same,growth inhibition,[8]; [18],74% (active)
same,growth inhibition,[8]; at 50.0 µM,81.5% (active)
same,growth inhibition,[9]; at 1.2 µM,2%
same,growth inhibition,[9]; at 3.7 µM,-4%
same,growth inhibition,[9]; at 11.0 µM,-16%
same,growth inhibition,[9]; at 33.0 µM,-13%
same,growth inhibition,[9]; at 100.0 µM,-23%
same,growth inhibition,[10]; [17],-6%
same,growth inhibition,[10]; [18],13%
same,growth inhibition,[10]; at 50.0 µM,29.5%
same,growth inhibition,[11]; at 1.2 µM,-14%
same,growth inhibition,[11]; at 3.7 µM,-29%
same,growth inhibition,[11]; [17],1%
same,growth inhibition,[11]; at 11.0 µM,-22%
same,growth inhibition,[11]; at 33.0 µM,-20%
same,growth inhibition,[11]; [18],46%
same,growth inhibition,[11]; at 50.0 µM,9.95%
same,growth inhibition,[11]; at 100.0 µM,-31%
same,growth inhibition,[12]; at 1.2 µM,8%
same,growth inhibition,[12]; at 3.7 µM,19%
same,growth inhibition,[12]; at 11.0 µM,46%
same,growth inhibition,[12]; at 33.0 µM,73% (active)
same,growth inhibition,[12]; at 100.0 µM,71% (active)
same,growth inhibition,[13]; at 1.2 µM,1%
same,growth inhibition,[13]; at 3.7 µM,17%
same,growth inhibition,[13]; at 11.0 µM,57%
same,growth inhibition,[13]; at 33.0 µM,75% (active)
same,growth inhibition,[13]; at 100.0 µM,64%
same,growth inhibition,[14]; at 1.2 µM,16%
same,growth inhibition,[14]; at 3.7 µM,40%
same,growth inhibition,[14]; at 11.0 µM,70% (active)
same,growth inhibition,[14]; at 33.0 µM,86% (active)
same,growth inhibition,[14]; at 100.0 µM,79% (active)
same,growth inhibition,[15]; [17],-17%
same,growth inhibition,[15]; [18],3%
same,growth inhibition,[15]; at 50.0 µM,-0.8%
same,growth inhibition,[16]; at 1.2 µM,-1%
same,growth inhibition,[16]; at 3.7 µM,0%
same,growth inhibition,[16]; at 11.0 µM,1%
same,growth inhibition,[16]; at 33.0 µM,4%
same,growth inhibition,[16]; at 100.0 µM,0%
NC(CS)C(=O)NCCNc1ccc(NCCNC(=O)C(N)CS)c2c1C(=O)c1c(O)ccc(O)c1C2=O (stereo unspecified),growth inhibition,[1]; at 1.2 µM,-10%
same,growth inhibition,[1]; at 3.7 µM,58%
same,growth inhibition,[1]; at 11.0 µM,73% (active)
same,growth inhibition,[1]; at 33.0 µM,80% (active)
same,growth inhibition,[1]; at 100.0 µM,48%
same,growth inhibition,[2]; at 1.2 µM,-42%
same,growth inhibition,[2]; at 3.7 µM,-25%
same,growth inhibition,[2]; at 11.0 µM,-67%
same,growth inhibition,[2]; at 33.0 µM,45%
same,growth inhibition,[2]; at 100.0 µM,68%
same,growth inhibition,[3]; at 1.2 µM,-4%
same,growth inhibition,[3]; at 3.7 µM,46%
same,growth inhibition,[3]; at 11.0 µM,67%
same,growth inhibition,[3]; at 33.0 µM,80% (active)
same,growth inhibition,[3]; at 100.0 µM,54%
same,growth inhibition,[4]; at 1.2 µM,7%
same,growth inhibition,[4]; at 3.7 µM,18%
same,growth inhibition,[4]; at 11.0 µM,23%
same,growth inhibition,[4]; at 33.0 µM,86% (active)
same,growth inhibition,[4]; at 100.0 µM,62%
same,growth inhibition,[5]; at 1.2 µM,33%
same,growth inhibition,[5]; at 3.7 µM,67%
same,growth inhibition,[5]; [17],75% (active)
same,growth inhibition,[5]; at 11.0 µM,81% (active)
same,growth inhibition,[5]; at 33.0 µM,85% (active)
same,growth inhibition,[5]; [18],88% (active)
same,growth inhibition,[5]; at 50.0 µM,79.2% (active)
same,growth inhibition,[5]; at 100.0 µM,62%
same,growth inhibition,[6]; at 1.2 µM,-42%
same,growth inhibition,[6]; at 3.7 µM,-26%
same,growth inhibition,[6]; [17],2%
same,growth inhibition,[6]; at 11.0 µM,-11%
same,growth inhibition,[6]; at 33.0 µM,86% (active)
same,growth inhibition,[6]; [18],89% (active)
same,growth inhibition,[6]; at 50.0 µM,76% (active)
same,growth inhibition,[6]; at 100.0 µM,65%
same,growth inhibition,[7]; at 1.2 µM,-55%
same,growth inhibition,[7]; at 3.7 µM,-47%
same,growth inhibition,[7]; at 11.0 µM,-43%
same,growth inhibition,[7]; at 33.0 µM,81% (active)
same,growth inhibition,[7]; at 100.0 µM,57%
same,growth inhibition,[8]; [17],6%
same,growth inhibition,[8]; [18],-32%
same,growth inhibition,[8]; at 50.0 µM,78.7% (active)
same,growth inhibition,[9]; at 1.2 µM,-4%
same,growth inhibition,[9]; at 3.7 µM,4%
same,growth inhibition,[9]; at 11.0 µM,-10%
same,growth inhibition,[9]; at 33.0 µM,84% (active)
same,growth inhibition,[9]; at 100.0 µM,56%
same,growth inhibition,[10]; [17],20%
same,growth inhibition,[10]; [18],-57%
same,growth inhibition,[10]; at 50.0 µM,74.2% (active)
same,growth inhibition,[11]; at 1.2 µM,-29%
same,growth inhibition,[11]; at 3.7 µM,-21%
same,growth inhibition,[11]; [17],13%
same,growth inhibition,[11]; at 11.0 µM,-34%
same,growth inhibition,[11]; at 33.0 µM,81% (active)
same,growth inhibition,[11]; [18],-54%
same,growth inhibition,[11]; at 50.0 µM,68.2%
same,growth inhibition,[11]; at 100.0 µM,51%
same,growth inhibition,[12]; at 1.2 µM,-19%
same,growth inhibition,[12]; at 3.7 µM,-57%
same,growth inhibition,[12]; at 11.0 µM,-63%
same,growth inhibition,[12]; at 33.0 µM,81% (active)
same,growth inhibition,[12]; at 100.0 µM,64%
same,growth inhibition,[13]; at 1.2 µM,-34%
same,growth inhibition,[13]; at 3.7 µM,-35%
same,growth inhibition,[13]; at 11.0 µM,-33%
same,growth inhibition,[13]; at 33.0 µM,85% (active)
same,growth inhibition,[13]; at 100.0 µM,62%
same,growth inhibition,[14]; at 1.2 µM,-23%
same,growth inhibition,[14]; at 3.7 µM,-36%
same,growth inhibition,[14]; at 11.0 µM,-27%
same,growth inhibition,[14]; at 33.0 µM,84% (active)
same,growth inhibition,[14]; at 100.0 µM,63%
same,growth inhibition,[15]; [17],13%
same,growth inhibition,[15]; [18],80% (active)
same,growth inhibition,[15]; at 50.0 µM,72.5% (active)
same,growth inhibition,[16]; at 1.2 µM,3%
same,growth inhibition,[16]; at 3.7 µM,-10%
same,growth inhibition,[16]; at 11.0 µM,-8%
same,growth inhibition,[16]; at 33.0 µM,84% (active)
same,growth inhibition,[16]; at 100.0 µM,61%
